ELG1 repair inh = ELG1-dependent DNA repair inhibition; HEK293T ELG1-luciferase reporter, luminescence, 16 h; DNA damage induced by 5-fluorouridine; Potency, µM (titrated, usually from 46.1 µM), usual class: inhibitors; 330,000 tested, 2.3% active; AID 504467; also: nearly all actives have a fitted effect of over 55% in size
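Overnight (16 hr) co-exposure of 2,000 cells/well to 5-fluorouridine and compound at 37 °C preceded detection. Luciferase was quantified via ONE-Glo luminescence; loss of signal denotes inhibition.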
HT1080 IDH1KD tx = toxicity to HT-1080 IDH1 knockdown cells (counter line). Potency, µM (top dose mostly 46.1 µM), hits mostly cytotoxic. HT-1080 IDH1 knockdown viability, ATP luminescence, 48 h. 360,000 tested, 2% active. AID 686971
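After a 2 h attachment period, IDH1KD HT-1080 cells took pin-transferred compound for 48 h at 37 °C; ATP-based luminescence after 10 min room-temperature reagent incubation reported viability.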
TDP1 cell noCPT = qHTS for Inhibitors of human tyrosyl-DNA phosphodiesterase 1 (TDP1): qHTS in cells in absence of CPT. DT40 Tdp1-/- hTDP1 cells, no CPT, ATP luminescence, 48 h. Potency, µM (highest dose often 46.2 µM), hits mostly inhibitors. 420,000 tested, 15% active; also: nearly all actives have a fitted effect of over 55% in size
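Readout: luminescence from CellTiter-Glo after 30 min in the dark at RT. Cells: DT40 Tdp1-/- with stable hTDP1, 400/well. Exposure: compounds alone, ≥48 hr, 37 °C.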
IL-1B inflam inh = blocks inflammasome-driven IL-1 beta release. AID 743279. activity change, % at 57.5 µM. THP-1 LPS/ATP IL-1B secretion, AlphaLISA, 16 h; active compounds read low. 360,000 tested, 4.7% active; in the data active = activity change below about -50%; inconclusive = mostly about -30% to -49%
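THP-1 cells pretreated 1 hr with compounds (up to 57.5 uM final), then stimulated with LPS (250 ng/mL final) plus ATP (1.25 mM final); secreted IL-1B measured by AlphaLISA after 16 hr, decreased signal indicating inhibition.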
HT1080NT lethal = kills 2HG-producing HT-1080-NT fibrosarcoma cells | AID 686970 | 360,000 tested, 1.6% active | HT-1080-NT fibrosarcoma viability, CellTiter-Glo ATP luminescence, 48 h | Potency, µM (highest dose often 46.1 µM), usual class: cytotoxic;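 also: NT is the 2HG producing partner of a matched IDH1 knockdown line; nearly all actives have a fitted effect of over 55% in size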
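Toxicity toward the 2HG-producing NT line was scored as %Activity, normalised to DMSO and no-cell wells, from CellTiter-Glo luminescence after 48 hours' treatment.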
DT40 TDP1 CPT = growth inhibition of DT40 Tdp1-/-;hTDP1 cells with camptothecin (screen for TDP1 inhibitors) | Potency, µM (highest dose often 46.2 µM), most hits filed as inhibitors | 420,000 tested, 12% active | chicken DT40 Tdp1-/-;hTDP1 cells + 20 nM CPT, ATP luminescence, 48 h; also: nearly all actives have a fitted effect of over 55% in size
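Chicken DT40 Tdp1-/- cells complemented with human TDP1, 400 cells/well, exposed to compounds plus 20 nM camptothecin for at least 48 h at 37 C; viability read as ATP content by CellTiter-Glo luminescence.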
A number is an active result; - = inactive; ? = inconclusive; . = not tested or not shown; [ ] = another dose, or the depositor's remark. Rows were chosen to be rich in hits. Some 19% of all compounds tested hit in one or more screens of this group. Unless noted, calls follow the shape of the dose curve; as a rule, active = well fitted curve in the direction sought with a large enough effect; inconclusive = small, poorly fitted or top-dose-only effect, or another doubt; inactive = no such curve, though single readings can be large; an effect the other way counts as inactive or inconclusive.

SMILES | ELG1 repair inh | HT1080 IDH1KD tx | TDP1 cell noCPT | IL-1B inflam inh | HT1080NT lethal | DT40 TDP1 CPT
Fc1ccc(/C=N/c2c(-c3ccc(F)cc3)nc3n2CCS3)cc1 | - | - | - | - | - | -
O=C(Nc1c2c(nn1-c1ccc(F)cc1)CS(=O)(=O)C2)c1ccc2c(c1)OCO2 | - | - | - | - | - | -
O=C1CCc2ccccc2O1 | - | - | - | - | - | -
CC(C)c1ccc(NC(=O)CSC2=Nc3ccccc3C3=NC(CCC(=O)NCc4cccs4)C(=O)N23)cc1 (centres undefined) | . | . | 26µM | . | . | 23µM
COc1ccc(CN2CCC[C@]3(N[C@H](c4ccc(C(F)(F)F)cc4)[C@@H]4C(=O)N(C)C(=O)[C@@H]43)C2=O)cc1 | . | - | ? | - | - | 23µM
CCC(=O)N1CCN(c2ccc(NC(=O)c3ccc([N+](=O)[O-])o3)cc2)CC1 | - | 5.2µM | 21µM | -103 | 6.5µM | 4.6µM
COc1ccc(S(=O)(=O)Nc2ccc3c(c2)C(=O)N([C@H](C)CO)C[C@H](C)[C@@H](CN(C)C(=O)Nc2ccc(C(F)(F)F)cc2)O3)cc1 | - | - | - | - | - | -
CN(C)S(=O)(=O)c1ccc(NC(=O)Cc2ccc(S(=O)(=O)N3CCOCC3)s2)cc1 | ? | - | - | - | - | -
CS(=O)(=O)Nc1cccc(-c2cc(NC=O)c3ncc(-c4ccc(F)c(Cl)c4)n3c2)c1 | . | ? | 15µM | - | ? | 9.2µM
Cn1c(SCC(=O)N2CCN(c3ccccc3)CC2)nnc1-c1ccncc1 | - | -[9.24 µM] | - | - | - | -
COc1cc(CN(CCc2c(C)[nH]c3ccc(C)cc23)C(=S)NC(C)(C)C)cc(OC)c1OC | - | - | 16µM | - | - | 21µM
COC(=O)C(C#N)c1nc2ccccc2nc1N1CCN(Cc2ccc3c(c2)OCO3)CC1 (centres undefined) | - | . | . | . | . | .
CC(CCc1ccccc1)NC(=O)CNC(=O)c1ccccc1Br (centres undefined) | - | - | - | - | - | -
CCc1ccc(S(=O)(=O)Nc2cccc(C3OCCCO3)c2)cc1 | 12µM | - | ? | - | - | ?
O=C(CCOc1ccccc1)N(Cc1cccnc1)c1nc2c(F)cc(F)cc2s1 | . | . | 26µM | . | . | 18µM
Cc1ccc2c(c1)c(C)c(C)n2CC(O)Cn1nc(C)c(Br)c1C (centres undefined) | - | ? | ? | ? | 16µM | -
COc1cccc(N2CCN(C(=S)Nc3cc(C)cc(C)c3)CC2)c1 | - | - | 6.51µM | - | - | 6.51µM
Cc1cccc(-c2nc(SCC(=O)Nc3ccc4c(c3)OCCO4)c(-c3ccccc3)[nH]2)c1 | . | . | 21µM | . | . | ?
Cn1c(=O)c(C(=O)COC(=O)c2cc(-c3ccco3)nc3ccccc23)c(N)n(CC2CC2)c1=O | 6.51µM | . | . | . | . | .
COc1ccc(NC(=O)c2sc3nc(-c4ccc(OC)cc4)cc(C(F)(F)F)c3c2N)cc1 | . | . | 1.8µM | . | . | 2.9µM
C[C@@H]1CN([C@@H](C)CO)C(=O)CCCn2nncc2CO[C@H]1CN(C)S(=O)(=O)c1ccccc1F | . | - | - | - | - | -
COc1ccc(CCNC(=O)CCCCn2c(=O)c3ccccc3n(Cc3ccc(F)cc3Cl)c2=O)cc1OC | . | . | 6.5µM | . | . | 21µM
CCOc1ccc(C(=O)Nc2ccc(NC(=O)c3ccccc3)cc2)cc1Br | - | - | - | - | - | -
COc1ccc(CN2C(=O)CSCC2(C)C(=O)NCc2ccccc2)cc1OC (centres undefined) | . | - | ? | - | - | -
CCn1cc([N+](=O)[O-])c(C(=O)N2N=C(c3ccc(Cl)c(Cl)c3)CC2c2ccccc2O)n1 (centres undefined) | ? | ? | ? | -85.1 | 23.1µM | ?
SMILES | ELG1 repair inh | HT1080 IDH1KD tx | TDP1 cell noCPT | IL-1B inflam inh | HT1080NT lethal | DT40 TDP1 CPT
Oc1[nH]c2ccc(Br)cc2c1N=NC(=S)NCC1CCCO1 (centres undefined) | ? | - | ? | - | - | ?
O=C1C=CC(=O)N1N(c1ccccc1)c1ccccc1 | ? | ? | 21µM | ? | - | 10µM
O=C(NNC(=O)C1CCC1)c1ccc(Br)cc1 | - | - | - | - | - | -
Nc1c(C(=O)NCc2ccccc2)nnn1Cc1ccccc1 | - | - | - | - | - | -
COc1ccccc1N1CCN(C(=O)c2ccc(N3CCCCS3(=O)=O)cc2)CC1 | ? | - | - | - | - | ?
Cc1ccc(CN(C(=O)COc2ccc(Cl)c(C)c2)c2ccccn2)o1 | . | . | 15µM | . | . | ?
CC(=O)N1c2ccc(S(=O)(=O)N3CCC(C(=O)NCc4ccc(C)cc4)CC3)cc2CC1C (centres undefined) | ? | - | - | - | - | ?
COc1ccc(NC(=O)c2cccc(S(=O)(=O)NCc3ccco3)c2)c(OC)c1 | - | - | ? | - | - | -
Cc1cc(=O)oc2cc(OCC(=O)NC3(C#N)CCCCC3)ccc12 | . | - | - | - | - | -
C[C@]12C=CC(=O)C=C1CC[C@@H]1[C@@H]2[C@@H](O)C[C@@]2(C)[C@H]1CC[C@]2(O)C(=O)COC(=O)CCC(=O)O | - | ? | - | ? | ? | -
C[C@]12c3[nH]c4cc(-c5ccco5)ccc4c3CCN1C(=O)[C@@H](CC(=O)NCCc1ccccn1)C[C@@H]2C(=O)N1CCCCC1 | ? | - | ? | -108 | - | ?
COCCN(Cc1ccc(C)cc1)C(=O)[C@H]1O[C@@H](n2cnc3c(N)ncnc32)[C@H](O)[C@@H]1O | . | - | - | - | - | -
Cc1ccc2nc(C3CCCN(C(=S)Nc4cccc(C)c4C)C3)[nH]c2c1 (centres undefined) | ? | ? | 18µM | - | ? | ?
COc1cccc(N2CCN(C(=O)c3ccc(OC)c(S(=O)(=O)NC4CC4)c3)CC2)c1 | . | - | 16µM | - | - | ?
Cc1cccc(-n2c(CCc3ccccc3)nnc2SCC(=O)c2ccccc2)c1 | ? | - | 9.2µM | -85.6 | - | 9.2µM
CCc1ccc(Nc2ncc3c(n2)CC(c2ccc(OC)cc2)CC3=O)cc1 (centres undefined) | - | ? | 16µM | - | ? | ?
COc1cccc(CN(C)C(=O)c2ccc(S(=O)(=O)Nc3cccc(C)c3C)cc2)c1OC | . | - | 18µM | - | - | 18µM
O=C(CSc1nc(C(F)(F)F)cc(=O)[nH]1)Nc1cccc2ccccc12 | - | - | - | - | - | -
CCCCCCCCCCCCN1[C@@H](CC(=O)OC)c2cc(F)cc(F)c2S1(=O)=O | . | - | 18µM | - | - | ?
O=C(CSc1n[nH]c(=O)n1-c1ccccc1)N1CCOCC1 | - | - | - | - | - | -
Cc1ccc(S(=O)(=O)N(C)/N=C/c2ccc(C(=O)O)cc2)cc1 | - | - | - | - | - | -
Cc1ccccc1-n1ncc2c([N+](=O)[O-])cc([N+](=O)[O-])cc21 | ? | ? | 21µM | - | ? | 26µM
Cn1nc(C(=O)OCC(=O)Nc2ccccc2[N+](=O)[O-])c2ccccc2c1=O | - | - | - | - | - | -
CCN(CC)C(=O)c1[nH]cnc1C(=O)Nc1ccccc1F | . | - | - | - | - | -
COc1cccc(CNC(=O)C2CCCN(S(=O)(=O)N(C)c3ccc(F)cc3)C2)c1OC (centres undefined) | . | . | 3.7µM | . | . | 3.3µM

Screening data as filed in PubChem BioAssay.
